In PubChem BioAssay (NCATS):
Results filed as inconclusive are left out. Activity calls are given as the source filed them. Calls follow the shape of the dose curve; as a rule, active = well fitted curve in the direction sought with a large enough effect; inconclusive = small, poorly fitted or top-dose-only effect, or another doubt; inactive = no such curve, though single readings can be large; an effect the other way counts as inactive or inconclusive.

How the values were obtained:
CRL-7250 = normal cell line; assay: Cytotoxic Profiling of Annotated Libraries Using Quantitative High-Throughput Screening (AID 1296008); settings: Five cell lines viability, CellTiter-Glo ATP luminescence, 48-72 h; max response: hits give low values; also: nearly all actives have a fitted effect of over 60% in size; as to max response: % is scaled to controls: 0 for no effect and ±100 for the full control effect
Outline: (§1)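 Compounds were pin-transferred onto cells and incubated 48 or 72 hr at 37 degree Celsius, 95% humidity. CellTiter-Glo was added, plates sat 10 min at room temperature, then ATP-coupled luminescence was imaged as the viability read-out.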

HEK293 = assay: as above; settings: Five cell lines viability, CellTiter-Glo ATP luminescence, 48-72 h; max response: hits give low values
Outline: as §1

HaCat [1] = assay: as above; settings: Five cell lines viability, CellTiter-Glo ATP luminescence, 48-72 h; max response: hits give low values
Outline: as §1

KB-3-1 = assay: as above; settings: Five cell lines viability, CellTiter-Glo ATP luminescence, 48-72 h; max response: hits give low values
Outline: as §1

NIH3T3 [2] = assay: as above; settings: Five cell lines viability, CellTiter-Glo ATP luminescence, 48-72 h; max response: hits give low values
Outline: as §1

HACAT [3] = assay: qHTS assay to identify novel small-molecules to repurpose for Merkel cell carcinoma treatment (AID 1296009); settings: MCC and control cell lines, CellTiter-Glo viability, 72 h; at 44.8 µM (top of the series) unless noted; also: nearly all actives have a fitted effect of over 60% in size
Outline: (§2)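 qHTS format: cells treated with library compounds in DMSO across 8 (NPC) or 11 (MIPE) concentrations. Readout after 72 hr at 37 degree celsius was CellTiter-Glo luminescence.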

NIH3T3 [4] = assay: as above; settings: MCC and control cell lines, CellTiter-Glo viability, 72 h; at 44.8 µM (top of the series) unless noted
Outline: as §2

C33A = assay: Primary qHTS to identify gynecologic anti-cancer compounds using libraries of approved drugs and bioactive compounds (AID 1345084); settings: Gynecologic cancer cell panel viability, ATPlite luminescence, 48 h; series mostly up to 57.5 µM; also: % is scaled to controls: 0 for no effect and ±100 for the full control effect; nearly all actives have a fitted effect of over 55% in size
Outline: (§3)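 48 h compound exposure at 37 C, 5% CO2; five-point qHTS. ATPlite luminescence readout of cell ATP.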

CAOV3 = assay: as above; settings: Gynecologic cancer cell panel viability, ATPlite luminescence, 48 h; series mostly up to 57.5 µM
Outline: as §3

CASKI = assay: as above; settings: Gynecologic cancer cell panel viability, ATPlite luminescence, 48 h; series mostly up to 57.5 µM
Outline: as §3

Es-2 = assay: as above; settings: Gynecologic cancer cell panel viability, ATPlite luminescence, 48 h; series mostly up to 57.5 µM
Outline: as §3

HeLa = assay: as above; settings: Gynecologic cancer cell panel viability, ATPlite luminescence, 48 h; series mostly up to 57.5 µM
Outline: as §3

Hek293T = assay: as above; settings: Gynecologic cancer cell panel viability, ATPlite luminescence, 48 h, control line for the selectivity index; series mostly up to 57.5 µM
Outline: as §3

JEG-3 = assay: as above; settings: Gynecologic cancer cell panel viability, ATPlite luminescence, 48 h; series mostly up to 57.5 µM
Outline: as §3

OV90 = assay: as above; settings: Gynecologic cancer cell panel viability, ATPlite luminescence, 48 h; series mostly up to 57.5 µM
Outline: as §3

PA-1 = assay: as above; settings: Gynecologic cancer cell panel viability, ATPlite luminescence, 48 h; series mostly up to 57.5 µM
Outline: as §3

CC(=O)OC1C(O)/C(C)=C\C2C(OC(=O)c3ccccc3)C(C)CC2(OC(C)=O)C(OC(C)=O)C(C)/C=C/C(C)(C)C1OC(C)=O (stereo not given)
inactive: max response (CRL-7250) -1.02% | max response (HEK293) -2.9% | outcome (HaCat [1]) | max response (KB-3-1) 7.33% | outcome (NIH3T3 [2]) | outcome (HACAT [3]) inactive [at 17.4 µM] | outcome (NIH3T3 [4]) inactive [at 17.4 µM] | Potency (C33A) | Potency (CAOV3) | outcome (CASKI) | Potency (Es-2) | Potency (HeLa) | Potency (Hek293T) | Potency (JEG-3) | Potency (OV90) | Potency (PA-1)

CC(=O)O[C@@H]1[C@@H](O)[C@H](C)O[C@@H](O[C@H]2[C@@H]3C=CO[C@@H](O[C@@H]4O[C@H](CO)[C@@H](O)[C@H](O)[C@H]4OC(C)=O)[C@@H]3[C@@]3(CO)O[C@@H]23)[C@@H]1OC(=O)/C=C/c1ccc(O)cc1
inactive: max response (CRL-7250) 0.704% | max response (HEK293) 2.14% | outcome (HaCat [1]) | outcome (KB-3-1) | outcome (NIH3T3 [2]) | outcome (HACAT [3]) inactive [at 17.4 µM] | outcome (NIH3T3 [4]) inactive [at 17.4 µM] | Potency (C33A) | Potency (CAOV3) | outcome (CASKI) | Potency (Es-2) | Potency (HeLa) | Potency (Hek293T) | Potency (JEG-3) | Potency (OV90) | Potency (PA-1)

Cc1oc2nc3c(c(NC(=O)CN4CCCC4=O)c2c1C)CCCC3
inactive: max response (CRL-7250) 3.82% | max response (HEK293) -1.01% | outcome (HaCat [1]) | max response (KB-3-1) 8.69% | outcome (NIH3T3 [2]) | outcome (HACAT [3]) | outcome (NIH3T3 [4]) | Potency (C33A) | Potency (CAOV3) | outcome (CASKI) | Potency (Es-2) | Potency (HeLa) | Potency (Hek293T) | Potency (JEG-3) | Potency (OV90) | Potency (PA-1)

CC(C)C1CCC(C(=O)N[C@@H](Cc2ccccc2)C(=O)O)CC1 (stereo not given in full)
inactive: outcome (CRL-7250) | max response (HEK293) 3.42% | outcome (HaCat [1]) | outcome (KB-3-1) | outcome (NIH3T3 [2]) | outcome (HACAT [3]) | outcome (NIH3T3 [4]) | Potency (C33A) | Potency (CAOV3) | outcome (CASKI) | Potency (Es-2) | Potency (HeLa) | Potency (Hek293T) | Potency (JEG-3) | Potency (OV90) | Potency (PA-1)

CC[C@H](C)[C@H](NC(=O)[C@H](Cc1ccc(O)cc1)NC(=O)[C@@H](N)C(C)C)C(=O)N[C@@H](Cc1cnc[nH]1)C(=O)N1CCC[C@H]1C(=O)N[C@@H](Cc1ccccc1)C(=O)O
inactive: outcome (CRL-7250) | max response (HEK293) 0.716% | outcome (HaCat [1]) | outcome (KB-3-1) | outcome (NIH3T3 [2]) | outcome (HACAT [3]) inactive [at 4.96 µM] | outcome (NIH3T3 [4]) inactive [at 4.96 µM] | activity change, negative = cytotoxicity (C33A) 19.1% [at 6.55 µM] | activity change, negative = cytotoxicity (CAOV3) 20.7% [at 6.55 µM] | activity change, negative = cytotoxicity (CASKI) -0.165% [at 6.55 µM] | activity change, negative = cytotoxicity (Es-2) 0.0528% [at 6.55 µM] | activity change, negative = cytotoxicity (HeLa) 25.4% [at 6.55 µM] | activity change, negative = cytotoxicity (Hek293T) 1.27% [at 6.55 µM] | activity change, negative = cytotoxicity (JEG-3) 1.86% [at 6.55 µM] | activity change, negative = cytotoxicity (OV90) -1.9% [at 6.55 µM] | activity change, negative = cytotoxicity (PA-1) 4.28% [at 6.55 µM]
